From PubChem BioAssay
ATG4B inhibitor = ATG4B (human) cysteine protease inhibition; ATG4B cleavage of LC3-PLA2, NBD-HPC fluorescence, 1 h; 340,000 tested, 0.51% active; inhibition, % at 8.33 µM; Q9Y4P1; in the data active = inhibition above about 40%
Target sequence (Q9Y4P1 whole entry, looked up): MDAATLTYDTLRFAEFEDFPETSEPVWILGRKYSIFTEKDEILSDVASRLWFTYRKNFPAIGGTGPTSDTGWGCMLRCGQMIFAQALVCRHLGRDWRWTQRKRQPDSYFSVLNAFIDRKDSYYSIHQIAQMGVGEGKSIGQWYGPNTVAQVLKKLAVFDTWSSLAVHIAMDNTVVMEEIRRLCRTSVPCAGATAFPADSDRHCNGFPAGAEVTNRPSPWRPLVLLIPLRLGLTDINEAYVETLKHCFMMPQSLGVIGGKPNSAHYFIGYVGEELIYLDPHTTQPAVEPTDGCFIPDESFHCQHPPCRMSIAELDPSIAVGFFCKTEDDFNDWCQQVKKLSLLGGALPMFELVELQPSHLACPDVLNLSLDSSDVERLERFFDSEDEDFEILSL
TIM10 inh = TIM10 yeast growth inhibition | S. cerevisiae TIM10 strain growth, BacTiter-Glo luminescence, 24 h | inhibition, % at 10 µM | 330,000 tested, 1.4% active | AID 463195;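 active = inhibition of 40% or more at the single tested concentration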;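 note: wild-type TIM10 isogenic control strain grown at permissive 25 °C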
tim10-1 inh = growth inhibitors of tim10-1 mutant yeast; 330,000 tested, 2.2% active; inhibition, % at 20 µM; S. cerevisiae tim10-1 ts strain growth, BacTiter-Glo, 24 h; AID 463190;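 active = inhibition of at least 40%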;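 note: mutant grown at 25 °C; 0% = DMSO wells with yeast and 100% = wells holding no yeast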
PfHsp90 yeast 2 = growth inhibition of yeast expressing Plasmodium Hsp90 | S. cerevisiae expressing PfHsp90, BacTiter-Glo ATP, 48 h; yeast lacking PDR1 and PDR3 efflux regulators | 310,000 tested, 0.32% active | AID 504621 | inhibition, % at 9.4 µM;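 active = every replicate shows inhibition above about 80%, whatever the replicate mean, limit read from the data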;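 note: 0% = DMSO neutral controls and 100% = 20 µM radicicol positive controls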
SKKanGAS inh = inhibitors of SKKanGAS S. pyogenes growth in kanamycin (SK-promoter or general growth effect); BacTiter-Glo, 6 h; inhibition, % at 7.5 µM; 300,000 tested, 1.3% active;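 active = mean replicate score, as percent of positive control median, at least 50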;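 note: strain carries kanamycin resistance gene driven by streptokinase promoter and grows in 40 µg/ml kanamycin; loss of luminescence reflects streptokinase promoter inhibition or plain growth inhibition; 0% = median of DMSO wells and 100% = positive control at its reference dose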
tim23-1 inh = tim23-1 yeast growth inhibition | S. cerevisiae tim23-1 growth, BacTiter-Glo luminescence, 24 h | inhibition, % at 20 µM | 330,000 tested, 1.3% active;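 active = growth inhibition of the mutant yeast at or above 50%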;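 note: temperature-sensitive mutant grown at 25 °C; plate controls were DMSO-treated mutant yeast for no effect and medium wells lacking yeast for full effect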
TIM10 conf = confirmation of TIM10 yeast growth inhibitors; inhibition, % at 10 µM; 4,600 tested, 63% active; shares compounds with TIM10 inh; S. cerevisiae tim10 strain growth, BacTiter-Glo luminescence, 24 h;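 active = inhibition of yeast growth at or above a set limit in either of two replicates at 10 µM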;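 note: this counterscreen used the strain with wild-type TIM10; 0% = yeast with DMSO and 100% = medium wells lacking yeast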
tim23-1 conf = tim23-1 yeast growth inhibition, confirmed; shares compounds with tim23-1 inh; S. cerevisiae tim23-1 growth, BacTiter-Glo luminescence, 24 h; inhibition, % at 20 µM; 4,400 tested, 83% active;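 active = inhibition above about 39% in either of two replicate wells at 20 µM, limit read from the data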;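 note: temperature-sensitive tim23-1 mutant grown at 25 °C; 0% = DMSO wells with yeast and 100% = medium wells without yeast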
* = called active by the depositor; . = no result shown. This is a sample that favours compounds with a hit; in the whole collection about 4.7% have one here.

SMILES | ATG4B inhibitor | TIM10 inh | tim10-1 inh | PfHsp90 yeast 2 | SKKanGAS inh | tim23-1 inh | TIM10 conf | tim23-1 conf
Cc1ccc(C)c(S(=O)(=O)Nc2ccc(S(=O)(=O)Nc3ncccn3)cc2)c1 | 2.8 | -0.3 | 6.1 | . | . | 16.0 | . | .
N#C/C(=C\c1ccccc1)C(=O)N1CCN(c2ccccc2F)CC1 | -6.2 | 47.2* | 26.1 | 11.6 | 9.7 | 66.4* | 44.5* | 48.5*
CCn1c2c(c(=N)c3c1CCC3)CCCC2 | -3.5 | 1.7 | -13.2 | . | 0.3 | -7.9 | . | .
COC(=O)c1ccc(-n2ccnc2)cc1 | -6.8 | 0.6 | 10.0 | 3.5 | -3.1 | -4.6 | . | .
CC1=C(C(=O)O)N2C(=O)C(NC(=O)c3ccn(C)n3)C2SC1 (stereo unspecified) | -1.0 | 1.1 | -2.3 | -13.7 | -3.7 | -5.3 | . | .
Cc1ccc(/C=N/NC(=O)c2ccc3ccccc3c2)s1 | -8.9 | 40.7* | -1.5 | 1.2 | -1.4 | 67.8* | 31.8* | 72.8*
CC(=O)c1ccc(N2CCN(C(=O)/C=C/c3ccc4ccccc4n3)CC2)cc1 | -5.9 | 63.9* | 23.6 | 0.8 | 9.7 | 50.3* | 75.8* | 39.6*
COc1ccccc1CC(=O)Nc1cccc2ccccc12 | -4.4 | -13.5 | -8.8 | 6.9 | 8.2 | 9.2 | . | .
CC1=CC(C)(C)N(C(=O)CN2C(=O)c3ccccc3C2=O)c2ccc(C)cc21 | 4.2 | 43.8* | 39.6 | 17.8 | -16.1 | 60.3* | 50.1* | 58.9*
N#Cc1ccccc1Cn1cc(/C=C/[N+](=O)[O-])c2ccccc21 | 10.9 | 66.7* | 31.9 | 10.5 | 1.5 | 69.1* | -1.1 | 81.8*
O=C(N/N=C/c1ccccc1O)c1cccc2ccccc12 | 0.3 | 40.7* | -13.2 | -14.8 | 105.5* | 66.5* | 21.0 | 39.0
O=C(O)c1ccccc1/C=N/n1c(C2CCCCC2)n[nH]c1=S | 7.0 | 9.0 | -7.0 | -22.5 | 0.8 | -3.1 | . | .
Cc1ccc(C(=O)Oc2ccccc2N2CCOCC2)cc1 | 19.7 | 29.9 | 25.8 | -10.1 | 7.8 | 24.7 | . | .
O=C(O)c1c[nH]c2ccc(S(=O)(=O)N3CCN(c4ccc(F)cc4)CC3)cc2c1=O | 0.5 | 4.7 | 18.7 | -8.3 | 0.6 | 0.7 | . | .
CC(=O)SC(C[N+](=O)[O-])c1cn(C(C)=O)c2ccccc12 (stereo unspecified) | -6.0 | 79.8* | 26.6 | 124.3* | 2.5 | 88.7* | 85.9* | -75.8
O=C1C(=O)c2ccc(-c3ccccc3)cc2-c2ccccc21 | -24.6 | 43.9* | 36.3 | . | 101.3* | 59.2* | 61.2* | 55.8*
CC(C)(C)c1cc(C(C)(C)C)cc(S(=O)(=O)CCc2ccccn2)c1 | 1.1 | 50.6* | 30.6 | 29.7 | -6.4 | 59.3* | 56.7* | 54.0*
Cc1cc(/C(N)=N/OC(=O)Nc2cccc(C(F)(F)F)c2)no1 | 4.2 | 22.1 | 16.0 | 6.4 | -1.4 | 17.0 | . | .
Cc1ccc(/C=N/NC(=O)c2ccc3c(c2)OCCO3)s1 | -4.1 | 43.8* | -17.7 | 1.0 | 17.4 | 58.7* | 31.5 | 65.2*
Cc1ccc2cc3cc(C(=O)NCCCN4CCCCCC4)oc3nc2c1 | -15.5 | 58.3* | 33.3 | 13.9 | -2.4 | 50.6* | -4.8 | 22.6
O=C(Nc1ccc2c(c1)ncn2C1CCCCC1)c1ccco1 | 2.3 | 65.9* | 36.2 | . | -4.1 | 50.6* | 53.2* | 76.7*
CCC1(c2ccccc2)ON(c2c(Br)cccc2Br)C1=O (stereo unspecified) | 4.5 | 71.2* | -51.8 | -26.5 | . | 78.3* | 56.0* | -47.5
Cc1ccc(-c2nn3c(C)nnc3s2)cc1NC(=O)c1cccnc1 | 6.2 | 6.5 | -2.5 | . | -7.7 | 1.2 | . | .
CCOc1ccc(NC(=O)COC(=O)CC2CC3CCC2C3)cc1 (stereo unspecified) | -0.8 | 44.2* | 4.4 | -35.9 | . | 58.6* | 39.8* | 53.9*
Cc1c(C#N)c(O)[nH]c(=O)c1N=Nc1ccc(Cl)c(C(=O)O)c1 | -3.7 | 10.9 | -5.4 | -21.4 | -3.7 | -3.4 | . | .
SMILES | ATG4B inhibitor | TIM10 inh | tim10-1 inh | PfHsp90 yeast 2 | SKKanGAS inh | tim23-1 inh | TIM10 conf | tim23-1 conf
CN(Cc1ccccc1)S(=O)(=O)c1ccc2c(c1)n(C)c(=O)c(=O)n2C | -6.2 | -9.1 | -8.5 | 3.6 | 5.3 | -22.4 | . | .
CN(C)c1ccc(C(O)P(=O)(OC2CCCCC2)OC2CCCCC2)cc1 (stereo unspecified) | -2.9 | 23.8 | 20.8 | -1.5 | 7.2 | 39.2 | . | .
COc1ccc(S(=O)(=O)N2CCN(Cc3ccc(Cl)cc3)CC2)cc1 | -5.6 | 42.3* | 27.8 | 8.1 | 0.3 | 58.4* | 40.4* | 50.5*
CSc1ccccc1C(=O)Nc1cccc([N+](=O)[O-])c1 | -0.3 | 26.5 | 21.2 | . | -1.7 | 27.9 | . | .
CC1(C)CC(=O)C(C=NCCN2CCN(C(=O)CCl)CC2)=C(O)C1 | 1.4 | 9.0 | 13.9 | -4.7 | -0.9 | -3.9 | . | .
N#C/C(=C\c1ccccc1Cl)C(=O)Nc1ccccn1 | 5.0 | 43.3* | 32.8 | 2.6 | -5.1 | 63.9* | 23.4 | 42.0*
Oc1c(CN2CCc3ccccc3C2)cc(Cl)c2cccnc12 | 33.0 | 43.2* | 34.5 | 102.4* | 89.3* | 56.2* | 41.0* | 54.5*
COc1ccc(/C=C2\SC(=S)N(CCCC(=O)Nc3ccccn3)C2=O)cc1OC | -23.8 | -78.7 | 2.0 | 4.8 | 24.0 | -17.3 | . | .
S=C(NNc1ccnc2cc(Cl)ccc12)Nc1ccccc1Cl | -5.4 | 40.1* | 39.8 | 21.0 | 11.7 | 55.8* | -21.6 | 34.5
CCOC(=O)/C(C#N)=C/c1cccc([N+](=O)[O-])c1 | -5.0 | -7.5 | 11.3 | -1.1 | 0.5 | 15.6 | . | .
O=C(c1ccc(F)cc1)C1CCN(C(=O)NC2CCCCC2)CC1 | -7.9 | -4.0 | 24.5 | . | 11.1 | 27.0 | . | .
CCOc1ccc(NC(=S)NC(=O)/C=C/c2ccc(Br)cc2)c([N+](=O)[O-])c1 | -3.9 | -6.3 | 1.8 | 4.1 | 9.6 | -0.4 | . | .
CCCCNC(=S)N/N=C/c1ccccc1F | -1.7 | 46.6* | 35.4 | -7.9 | -2.6 | 50.5* | -9.8 | 40.2*
COc1cccc(/C=N/n2c(N)nc3ccccc32)c1OC | -28.3 | 43.8* | 10.3 | -11.8 | 53.3* | 59.6* | 45.2* | 38.1
COc1cccc(/C=N/NC(=O)c2c(C)nc3ccc(Cl)cn23)c1O | -4.2 | 48.1* | 25.7 | 5.2 | 102.5* | 58.8* | 64.8* | 58.3*
Cc1ccsc1/C=N/NC(=O)c1ccc2c(c1)OCCO2 | -2.6 | 48.8* | 29.7 | -16.7 | 2.9 | 56.2* | 52.2* | 72.1*
Cc1cc(NC(=O)CN2CCC(n3nnc4cc(C(F)(F)F)ccc43)CC2)no1 | -1.3 | 12.8 | 15.4 | -8.3 | -7.6 | 22.8 | . | .
O=C(Oc1cc(=O)oc2c1c(=O)n1c3c(cccc23)CC1)c1ccccc1 | -5.8 | 41.2* | 11.7 | 21.7 | 9.6 | 57.5* | 28.8 | 66.5*
NC(=O)c1oc2ccccc2c1NC(=O)c1ccc([N+](=O)[O-])o1 | -6.0 | 56.7* | 29.1 | -12.7 | 73.0* | 66.2* | 65.7* | 59.5*
